# Compound activity (PubChem BioAssay)
# FLuc inh = blocks purified firefly luciferase enzyme activity; P08659; purified P. pyralis luciferase, luminescence, biochemical; AID 1347043; Potency, µM (series often up to 115 µM), most hits filed as inhibitors; 76,000 tested, 2.5% active; also: % is scaled to controls: 0 for no effect and ±100 for the full control effect; nearly all actives have a fitted effect of over 65% in size
#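 Cell-free enzyme assay, 10nM P. pyralis luciferase, luciferin and ATP each at 10uM. Inhibition profiled over a 6-point titration, read as luminescence.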
# HEK cytotox = cytotoxic compounds in HEK 293 cells | AID 1345083 | 94,000 tested, 6.6% active | HEK 293 viability, ATP luminescence (CellTiter-Glo), 48-72 h | Potency, µM (doses to about 115 µM), for the others: top-dose activity change, negative = cytotoxicity, usual class: inhibitors; also: % is scaled to controls: 0 for no effect and ±100 for the full control effect; nearly all actives have a fitted effect of over 60% in size
#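 HEK 293 cells at 250 cells/well were exposed to compounds by pintool transfer for 48 or 72 hr at 37 degree Celsius, 5% CO2. Viability was read as ATP-coupled luminescence with CellTiter-Glo after 10 min at room temperature.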
# NPR1 antag = blocks ANP-stimulated signaling of human Npr1 receptor; AID 1347048; Potency, µM (doses to about 46.3 µM), without a hit: top-dose activity change, negative = inhibition, actives largely listed as inhibitors; P16066; HEK293 hNpr1 GloSensor cGMP, ANP-stimulated luminescence; 76,000 tested, 1.6% active; calls by dose curve; also: % is scaled to controls: 0 for no effect and ±100 for the full control effect; nearly all actives have a fitted effect of over 60% in size
#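 HEK293 cells stably expressing human Npr1 and cGMP GloSensor pGS-40F, loaded 2 h with 2% GloSensor reagent, given compound 30 min at room temperature. Luminescence read before and 20 min after 0.1 nM hNppA.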
# 3T3 cytotox = NIH 3T3 cell cytotoxicity; Potency, µM (doses to about 96.7 µM), inactives show at the highest dose activity change, negative = cytotoxicity, most hits filed as inhibitors; NIH 3T3 viability, CellTiter-Glo ATP luminescence, 48-72 h; 94,000 tested, 4.3% active; also: % is scaled to controls: 0 for no effect and ±100 for the full control effect; nearly all actives have a fitted effect of over 55% in size
#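 ATP-dependent luminescence (CellTiter-Glo) served as the viability signal for NIH 3T3 cells treated with compound for 48 or 72 hr at 37 °C.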
# SNCA expr inhib = inhibitors of alpha-synuclein (SNCA) gene expression; AID 1671194; Potency, µM (series often up to 57.2 µM), without a hit: at the highest dose activity change, negative = inhibition, hits mostly inhibitors; 140,000 tested, 0.17% active; HEK-293 SNCA-luciferase knock-in, luminescence, 24 h;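 also: plate controls were DMSO cells for no effect and cell-free wells for full effect; nearly all actives have a fitted effect of over 45% in size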
# SNCA viab count = counter-screen for SNCA expression inhibitors: cell viability; HEK-293-SNCA-luc viability, GF-AFC fluorescence, 24 h; Potency, µM (doses to about 57.1 µM), for inactives: top-dose activity change, negative = cytotoxicity, usual class: cytotoxic; 150,000 tested, 0.12% active; AID 1671193;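 also: 0% = DMSO-treated cells and -100% = medium-only wells without cells; nearly all actives have a fitted effect of over 30% in size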
#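 Cytotoxicity counterscreen: after 24 h compound treatment of genome-edited SNCA-luciferase HEK-293 cells, live-cell protease substrate GF-AFC read by fluorescence after 30 min; activity scaled between DMSO (0%) and medium-only (-100%), curves Hill-fitted.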
# NPR1 antag cnf = confirmation of human Npr1 natriuretic peptide receptor antagonists; HEK293 hNpr1 cGMP GloSensor luminescence, ANP-stimulated; Potency, µM (doses to about 57.6 µM), for inactives: top-dose activity change, negative = inhibition, most hits filed as inhibitors; 1,400 tested, 76% active; shares compounds with NPR1 antag; calls by dose curve; also: nearly all actives have a fitted effect of over 70% in size
# Npr2 selectivity = selectivity test of Npr1 antagonists against human Npr2. shares compounds with NPR1 antag. HEK293 hNpr2 GloSensor cGMP luminescence, CNP-stimulated. Potency, µM (doses to about 57.6 µM), for inactives: at the highest dose activity change, negative = inhibition, most hits filed as inhibitors. 1,400 tested, 67% active. AID 1347046; calls by dose curve; also: nearly all actives have a fitted effect of over 70% in size
# Target sequence (P20594 whole entry, looked up): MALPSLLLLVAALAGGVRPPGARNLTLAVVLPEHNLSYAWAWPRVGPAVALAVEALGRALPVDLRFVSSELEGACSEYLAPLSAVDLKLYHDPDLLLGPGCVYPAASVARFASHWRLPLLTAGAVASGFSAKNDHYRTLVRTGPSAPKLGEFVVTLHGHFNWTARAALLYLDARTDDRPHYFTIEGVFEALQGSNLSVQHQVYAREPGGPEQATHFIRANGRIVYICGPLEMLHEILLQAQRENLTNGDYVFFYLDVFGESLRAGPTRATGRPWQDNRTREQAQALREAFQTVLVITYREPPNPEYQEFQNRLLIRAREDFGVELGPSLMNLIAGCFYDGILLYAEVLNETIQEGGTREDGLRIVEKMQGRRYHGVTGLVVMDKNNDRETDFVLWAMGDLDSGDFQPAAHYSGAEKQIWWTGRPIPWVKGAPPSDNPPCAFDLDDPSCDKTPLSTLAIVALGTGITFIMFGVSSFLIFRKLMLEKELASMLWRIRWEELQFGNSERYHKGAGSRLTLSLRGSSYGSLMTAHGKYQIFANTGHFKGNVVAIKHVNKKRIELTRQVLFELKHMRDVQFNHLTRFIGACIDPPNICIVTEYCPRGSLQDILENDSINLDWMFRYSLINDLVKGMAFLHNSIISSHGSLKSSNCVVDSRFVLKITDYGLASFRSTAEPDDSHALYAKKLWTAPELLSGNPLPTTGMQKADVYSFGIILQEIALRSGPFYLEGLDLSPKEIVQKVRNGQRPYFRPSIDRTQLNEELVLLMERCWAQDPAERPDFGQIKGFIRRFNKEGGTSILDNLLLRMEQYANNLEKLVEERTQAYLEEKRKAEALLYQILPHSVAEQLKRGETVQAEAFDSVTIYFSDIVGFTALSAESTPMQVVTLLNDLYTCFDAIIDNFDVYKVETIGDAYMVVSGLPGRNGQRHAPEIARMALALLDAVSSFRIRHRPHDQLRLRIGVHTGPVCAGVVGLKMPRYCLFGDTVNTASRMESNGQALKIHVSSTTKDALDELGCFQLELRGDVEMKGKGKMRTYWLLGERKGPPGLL
# FLuc inh counter = FLuc enzyme inhibition, Npr1 counter-screen; shares compounds with NPR1 antag; purified FLuc enzyme, luminescence, Km substrate; Potency, µM (highest dose often 57.6 µM), for inactives: at the highest dose activity change, negative = inhibition, most hits filed as inhibitors; 1,400 tested, 0.7% active; also: 0% is about no effect
# GloSensor ctrl = control cell line activity, Npr1 antagonist counter-screen; AID 1347051; shares compounds with NPR1 antag; 1,400 tested, 69% active; Potency, µM (highest dose often 57.6 µM), without a hit: top-dose activity change, negative = inhibition, most hits filed as inhibitors; HEK293 GloSensor cGMP, SNP-stimulated, luminescence; calls by dose curve; also: % is scaled to controls: 0 for no effect and ±100 for the full control effect; nearly all actives have a fitted effect of over 70% in size
# * marks the source's active call; other numbers are inactive results; i = inactive; ? = inconclusive; nt = not tested or not shown; [ ] = remark or other dose. In the library only some 7.4% were active in any assay of this set; here they are far more common. Unless noted, calls follow the shape of the dose curve; as a rule, active = well fitted curve in the direction sought with a large enough effect; inconclusive = small, poorly fitted or top-dose-only effect, or another doubt; inactive = no such curve, though single readings can be large; an effect the other way counts as inactive or inconclusive. Potency is read from the fitted curve at half-maximal effect.
SMILES,FLuc inh,HEK cytotox,NPR1 antag,3T3 cytotox,SNCA expr inhib,SNCA viab count,NPR1 antag cnf,Npr2 selectivity,FLuc inh counter,GloSensor ctrl
O=C(c1ccsc1)N1CCN(c2cc(C(F)(F)F)ncn2)CC1,i,13%,-9%,-19%,1%,1%,nt,nt,nt,nt
COc1ccc(-c2noc([C@@H]3Cc4nc[nH]c4CN3C(=O)CCC(=O)O)n2)cc1,i,-13%[172 µM],-8%[70.6 µM],-28%[174 µM],?,-2%[87.6 µM],nt,nt,nt,nt
Cc1ccc(-c2cc3c(=O)n(CCNC(=O)c4cccc(Cl)c4)ccn3n2)cc1C,i,?,-6%,?,58%,-4%,nt,nt,nt,nt
CCN(CC)C(=O)c1cc2c(s1)CCC(C(=O)O)C2 (stereo not given),i,8%,2%,-6%,-1%,0%,nt,nt,nt,nt
CCNc1cc(N2CCC(CCC(=O)N3CCN(c4cccc(OC)c4)CC3)CC2)ncn1,i,35µM*,11µM*,?,?,-8%,17µM*,19µM*,-19%,17µM*
COc1cc(CNC(=O)c2ccc3c(c2)N(C(=O)c2ccc(F)cc2)CC3)cc(OC)c1,i,?,?,?,?,?,22µM*,24µM*,3%,22µM*
CC1Oc2ccc(NS(=O)(=O)c3cccc(Cl)c3)cc2CN(Cc2ccccc2F)C1=O (stereo not given),i,50µM*,?,?,?,1%,?,-27%,3%,-7%
CCOC(=O)C1CCN(C(=O)c2coc(COc3cccc(F)c3)n2)CC1,i,-1%,9%,?,-10%,3%,nt,nt,nt,nt
Nc1nc(NCc2ccc(Cl)cc2Cl)cc(C2CC(O)C2)n1 (stereo not given),i,?,7.1µM*,?,-11%,-23%,11µM*,19µM*,4%,9.7µM*
Cc1ccsc1C(=O)N1CCC2(CC1)NC(=O)N(Cc1ccccc1)C2=O,i,?,-14%,-18%,-28%,2%,nt,nt,nt,nt
O=S(=O)(c1ccc2c(c1)CCCC2)N1CCCC(Cn2cnc3cccnc32)C1 (stereo not given),i,?,?,?,-23%,-11%,24µM*,19µM*,-2%,24µM*
CCOC(=O)C1=CN(CC(=O)Nc2c(C)cc(C)cc2C)S(=O)(=O)N=C1C,i,?,11µM*,-19%,-17%,-5%,24µM*,?,0%,27µM*
O=C(CC1CCCCN(Cc2ccccc2)C1=O)N1CCN(c2ccc(F)cc2)CC1 (stereo not given),i,?,11µM*,-27%,-16%,-1%,24µM*,22µM*,1%,22µM*
Cc1noc(-c2cn(C3CCN(C(=O)c4ccc(F)c(Cl)c4)CC3)nn2)n1,i,-14%,-1%,?,-23%,-20%,nt,nt,nt,nt
